Source: ChEMBL document CHEMBL3988442, “University of Dundee, Small-Polar-MMV Screening Library” (2021)
In all, about 48,000 compounds went through this assay and about 13,000 (27%) showed an effect of 50% or more. The list shows a part of the results.

What follows are molecules tested on Wolbachia pipientis (assay: Anti-Wolbachia Cell-Based Screen). Conditions: 5 µM.
Format: functional
Set-up: scale not given: in the data most compounds retested in dose-response had high values

Row | Structure (SMILES) | Percent Effect [%]
1 | Cc1ccccc1C(CC(=O)N1CCc2sccc2C1)NC(N)=O (configuration not stated) | 98.58
2 | Cc1nc(CSCCC(=O)NCc2ccc(N(C)C)cc2)cs1 | 100.6
3 | CCc1cnc(N2CCN(Cc3ccon3)CC2)s1 | -1.549
4 | O=C1CCC2(CCCN(c3ncc(Cl)cc3F)C2)CN1CC1CC1 (configuration not stated) | -9.557
5 | Cc1c(CS(C)(=O)=O)cccc1NCCCC1CCCC1 | -1.975
6 | Cc1nc(CN2CCN(C(=O)CCc3cccnc3)CC2)no1 | -0.7807
7 | Cc1cc(NC(=O)C(C)N2CCN(c3nccs3)CC2)on1 (configuration not stated) | -1.934
8 | Cc1noc(NS(=O)(=O)c2ccc(Cl)s2)c1C | -16.85
9 | Cc1noc(C)c1C(=O)N1CCCC1(C)C(=O)NC1CCCC1 (configuration not stated) | 82.14
10 | Cc1ccc(C(=O)NCCS(C)(=O)=O)c(=O)[nH]1 | -10.31
11 | COCC(=O)NCc1cnc(C)nc1-c1cn(C)c2ccc(OC)cc12 | 67.07
12 | CCCC(C)(C)NC(=O)c1cnc(C)s1 | -0.6309
13 | NC(=O)CN1CC2(CCC1=O)CCN(Cc1cc(F)ccc1Cl)CC2 | 6.267
14 | COCC1CN(Cc2cc(C)on2)Cc2cnn(C)c21.O=C(O)C(F)(F)F.O=C(O)C(F)(F)F (configuration not stated) | -1.756
15 | CN(Cc1cccnc1)[C@@H]1CN(Cc2nccn2C)[C@@H]2CCCO[C@H]12.O=C(O)C(F)(F)F.O=C(O)C(F)(F)F.O=C(O)C(F)(F)F.O=C(O)C(F)(F)F | 107.5
16 | Cn1c(CN2CCN(c3cccnc3)CC2)cc2ccccc21 | 39.54
17 | Cn1c(C(=O)NC2CC2)nc2c1CCN(c1ncccn1)C2 | -5.985
18 | CC(C1CC1)N(CC(=O)NC(=O)NC1CC1)C1CC1 (configuration not stated) | -6.692
19 | CCc1cnc(CNC(=O)NC2CC(C)(C)OC2(C)C)s1 (configuration not stated) | 0.9333
20 | CCN(Cc1nc(COC)no1)C(=O)CCn1c(C)cc2ccccc21 | -20.66
21 | Cc1cnn(C2(C(=O)O)CCN(c3ccnc4cc(Cl)ccc34)CC2)c1 | -21.78

Row | Structure (SMILES) | Percent Effect [%]
22 | COc1cc2c(cc1OC)C(=O)C(Sc1nncn1C)C2 (configuration not stated) | 119.4
23 | O=C(O)C(F)(F)F.O=S(=O)(NC[C@]12COC[C@H]1CN(CCc1ccccc1)C2)C1CC1 | -3.746
24 | O=C(c1ccncc1F)N1C[C@H]2CC[C@@H]1CN(Cc1cccnc1)C2 | -17.68
25 | Cc1cccc(CNC(=O)CC2CCN(S(C)(=O)=O)CC2)n1 | 82.07
26 | CCC(=O)N1CCCN(Cn2nc(C)c(Br)c2C)CC1 | 116.5
27 | Fc1cnc(N2CCOCC3(CCCN(c4cnccn4)C3)C2)nc1 (configuration not stated) | -10.42
28 | O=C(NCc1ccncc1)N(Cc1ccc(F)cc1F)C1CC1 | -2.267
29 | Cc1cc(C)c(C#N)c(NCCn2cnnc2C(C)C)n1 | 112.6
30 | N#Cc1ccc2c(c1)CN(C(=O)C1CC=CC1)C2c1cnco1 (configuration not stated) | -2.479
31 | CCO[C@H]1CC[C@H]2[C@H]1OCCN2CCOCc1ccccc1.O=C(O)C(F)(F)F | -37.65
32 | COc1ccc(CC(=O)NC(CC(=O)O)c2ccc(F)cc2)cc1OC (configuration not stated) | 11.02
33 | CC(C)C(=O)N1CCN(C(=O)c2cc(C(C)C)on2)[C@H]2CS(=O)(=O)C[C@H]21 | -2.919
34 | CCc1cc(CNC(=O)Nc2cc(F)ccc2N2CCCCC2)on1 | -38
35 | Cn1cnc2c1C(COCc1ccccc1)N(Cc1cccnc1)CC2.O=C(O)C(F)(F)F.O=C(O)C(F)(F)F.O=C(O)C(F)(F)F (configuration not stated) | 3.52
36 | Fc1cccc(N2CCCC3(C2)CN(c2ncccn2)CCO3)c1.O=C(O)C(F)(F)F.O=C(O)C(F)(F)F (configuration not stated) | -1.466
37 | Cn1ccnc1CN1CCC2(CC1)CN(c1ccccn1)CCO2.O=C(O)C(F)(F)F.O=C(O)C(F)(F)F | -7.538
38 | O=S1(=O)CCCN1Cc1coc(-c2cccs2)n1 | 4.552
39 | Cc1nsc(C(=O)N2CCc3ccccc3C2)n1 | 14.75
40 | CCS(=O)(=O)N1CCCC2(COCCN(c3nnc(C)o3)C2)C1.O=C(O)C(F)(F)F (configuration not stated) | -4.041
41 | Cc1cccc(N2CCOCC3(C2)CN(c2ccoc2)C(=O)CO3)n1.O=C(O)C(F)(F)F (configuration not stated) | 101.1
42 | CCn1ccnc1CN1CCC(CCC(=O)Nc2ccccc2Cl)CC1 | 11.39

Row | Structure (SMILES) | Percent Effect [%]
43 | Cc1oc(C(=O)Nc2cccc(Cl)c2C)cc1S(N)(=O)=O | 64.05
44 | CNS(=O)(=O)c1cccc(C(C)NCc2ccc(F)cc2F)c1 (configuration not stated) | 0.5272
45 | Cc1ccc(-n2ncc(C(=O)NC3CCCCC3)c2N)cc1 | 3.957
46 | CCOCCCNC(=O)Nc1ccc(F)c(C(N)=O)c1 | 144.9
47 | CSCC(=O)NC1CCN(C(C)c2ccccc2)CC1 (configuration not stated) | -9.489
48 | O=C1COc2ccccc2N1CCCn1cnnn1 | -11.05
49 | CC(C)(C)n1ccc(C(=O)N2CCCC(c3ncc[nH]3)C2)c1 (configuration not stated) | -9.494
50 | Cc1ccc(N2CC[C@@H]3[C@@H]2CCN3C(=O)Cc2ccsc2)nn1.O=C(O)C(F)(F)F | 97.7
51 | CC(C)CN1C[C@@H]2CN(c3cnccn3)C[C@@H]2C1=O | -19.41
52 | CN(C)c1cccc(CNC(=O)Nc2ccc3[nH]nnc3c2)n1 | 0.1018
53 | CS(=O)(=O)N[C@@H]1CCN(Cc2cccnc2)[C@H]1Cc1cccnc1 | 0.03565
54 | CN(C)S(=O)(=O)N1CCC(Oc2cccnn2)CC1 | 154.7
55 | CC(C)n1cc(CN(C)C[C@@H]2CCCN3CCCC[C@H]23)cn1 | 12.76
56 | CCCNC(=O)c1ccc(-c2ccco2)[nH]c1=O | 7.034
57 | CCS(=O)(=O)N1CCCn2nnc(Cn3cccc3)c2C1 | 97.66
58 | CCOCC1CC2(CCN(C(=O)C3CCSCC3)CC2)CO1 (configuration not stated) | -12.12
59 | COCCC(=O)N(Cc1cccnc1)CC1CCN(C2CCCC2)CC1 | -4.098
60 | COc1ccc(CN(C)CC(=O)NC2(C)CCS(=O)(=O)C2)cc1F (configuration not stated) | -5.934
61 | CC(C)NC(=O)[C@H]1CCS(=O)(=O)[C@@H]2CN(c3ncc(F)cn3)C[C@H]12 | -13.53
62 | CNC(=O)C1CCN(C(=O)NCc2ccc(-c3ccn[nH]3)cc2)CC1 | 139.8
